# SMN2 splice enh: qHTS Assay for Enhancers of SMN2 Splice Variant Expression | Potency, µM (titrated, usually from 46.1 µM), for the others: top-dose activity change, positive = activation, hits mostly activators | 2.8% of 210,000 active | HEK293 SMN2-luciferase splicing reporter, luminescence, 30-36 h; note: % of control where 0% means no effect; nearly all actives have a fitted effect of over 55% in size
#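 HEK293 cells carry an SMN2 minigene-luciferase reporter in which exon 7 inclusion puts luciferase in frame. Cells were seeded at 2000 cells/well, attached for 10-12 hours, then exposed to compounds for 30-36 hours at 37C before ONE-Glo luminescence.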
# NPC1 promoter act: qHTS Assay for NPC1 Promoter Activators; Huh7 NPC1 promoter luciferase reporter, 24 h; Potency, µM (titrated, usually from 9.22 µM), inactives show at the top dose activation, most hits filed as activators; 2.4% of 320,000 active; AID 485313, 2010; note: % of control where 0% means no effect; nearly all actives have a fitted effect of over 60% in size
#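 Stably transfected Huh7 (NPC1 promoter→luciferase), 1500 cells/well in Opti-MEM + 10% FBS, 2 h settle, then compound 24 h at 37 °C. Luminescence after 10 min with Amplite reagent.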
# Rab9 prom act: qHTS Assay for Rab9 Promoter Activators; Huh7 Rab9 promoter-luciferase reporter, luminescence, 24 h; Potency, µM (titrated, usually from 9.22 µM), for the others: top-dose activation, negative = inhibition, usual class: activators; 2.8% of 320,000 active; note: % of control where 0% means no effect; nearly all actives have a fitted effect of over 60% in size
#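 Huh7 reporter line, Rab9 promoter upstream of luciferase. Compound exposure 24 h at 37 °C in reduced-serum medium with 10% FBS. Read-out: luminescence.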
# ELG1 genotoxic: qHTS screen for small molecules that induce genotoxicity in human embryonic kidney (HEK293T) cells expressing luciferase-tagged ELG1. 1.3% of 330,000 active. Potency, µM (highest dose often 46 µM), without a hit: at the top dose activity change, positive = activation, most hits filed as activators. HEK293T ELG1-luciferase reporter, luminescence, 16 h; note: % of control where 0% means no effect; nearly all actives have a fitted effect of over 60% in size
#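 DMSO vehicle served as control against compound-treated ELG1-luciferase HEK293T cells; exposure lasted 16 hr at 37 °C and 5% CO2, followed by ONE-Glo luminescence detection after 30 min.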
# FLuc modulator: qHTS profiling assay for firefly luciferase inhibitor/activator using purifed enzyme and Km concentrations of substrates (counterscreen for miR-21 project) | Luciferin 4-monooxygenase (Photinus pyralis), P08659 | purified FLuc, Km substrates, luminescence inhibition | Potency, µM (doses to about 57.5 µM), without a hit: at the highest dose activity change, negative = inhibition, usual class: inhibitors | 6.9% of 360,000 active;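 note: plate controls were vehicle for no effect and reference inhibitor for full effect; nearly all actives have a fitted effect of over 55% in size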
# Target sequence (P08659 whole entry, looked up): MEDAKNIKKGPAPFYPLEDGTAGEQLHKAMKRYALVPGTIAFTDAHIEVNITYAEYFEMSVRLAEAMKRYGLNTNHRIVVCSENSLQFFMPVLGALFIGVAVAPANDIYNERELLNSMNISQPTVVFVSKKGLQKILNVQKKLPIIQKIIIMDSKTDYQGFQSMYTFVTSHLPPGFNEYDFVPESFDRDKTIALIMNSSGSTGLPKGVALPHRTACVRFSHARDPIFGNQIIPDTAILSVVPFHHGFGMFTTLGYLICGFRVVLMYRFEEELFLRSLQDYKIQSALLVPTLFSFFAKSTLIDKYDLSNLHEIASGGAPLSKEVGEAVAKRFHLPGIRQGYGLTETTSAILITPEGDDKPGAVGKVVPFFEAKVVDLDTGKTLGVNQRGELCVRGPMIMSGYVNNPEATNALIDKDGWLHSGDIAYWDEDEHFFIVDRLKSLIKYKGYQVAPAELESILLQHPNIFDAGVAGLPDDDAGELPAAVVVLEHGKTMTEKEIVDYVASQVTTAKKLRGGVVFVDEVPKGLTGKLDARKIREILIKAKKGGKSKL
#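 Biochemical qHTS of compounds, final roughly 60 µM downward over six points, against 10 nM purified firefly luciferase using Km concentrations of substrates (10 uM D-luciferin, 10 uM ATP) in Tris acetate pH 7.5 buffer; luminescence output.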
# * = called active by the depositor; ? = inconclusive; . = no result given; [ ] = remark or other dose. A selection: hits, their analogues and other compounds. The true share with any hit is near 7.4%. Calls come from the whole dose curve; as a rule, active = well fitted curve in the direction sought with a large enough effect; inconclusive = small, poorly fitted or top-dose-only effect, or another doubt; inactive = no such curve, though single readings can be large; an effect the other way counts as inactive or inconclusive. Potency is the fitted concentration of half-maximal effect.
SMILES,SMN2 splice enh,NPC1 promoter act,Rab9 prom act,ELG1 genotoxic,FLuc modulator
C/C(=N\Nc1cccc(C(=O)O)c1)c1ccc(Cl)s1,.,3.16µM*,2.82µM*,?,10.7µM*
COc1cccc(NC(=O)COC(=O)c2c(F)cccc2F)c1,13.8%,-2.3%,-2.8%,2.5%,10.7µM*
N/C(CS(=O)(=O)c1ccccn1)=N\OC(=O)c1ccccc1Cl,.,2µM*,2.24µM*,?,?
CCCn1c(N)c(N(CCOC)C(=O)c2ccc(N(C)S(=O)(=O)c3ccc(C)cc3)cc2)c(=O)[nH]c1=O,.,16.9%,-0.6%,3.2%,9.1%
c1ccc(CNc2nc(-c3cccnc3)cs2)cc1,-14.4%,17.2%,15.3%,-8.4%,?
Cc1sc(NC(=O)c2sc3nc4c(C)cccc4cc3c2N)c(C#N)c1C,-4.4%,26.2%,?,?,0.536µM*
Cc1cc(=O)[nH]c(SCC(=O)Nc2ccc3c(c2)OCCO3)n1,.,-39.1%,-41.8%,-3.2%,0.2%
Cc1nn(-c2ccccc2)c(C)c1CN,.,-3.3%,-10.0%,1.6%,-0.7%
COc1cc(OC)cc(C(=O)c2c(C)c(C#N)c3ccccn23)c1,.,-21.5%,-6.2%,5.2%,-1.3%
CCC(Oc1ccccc1)C(=O)N(CC)CC(=O)NCc1ccc(F)cc1 (stereo unspecified),.,0.7%,-4.0%,1.6%,7.4%
O=c1[nH]c2ccc(Cl)cc2c(O)c1-c1ccccc1,7.9%,1.4%,-3.4%,1.3%,9.53µM*
CC(=O)Nc1ccc(C2CC(c3ccc(Cl)cc3)=NN2c2ccccc2)cc1 (stereo unspecified),.,11.0%,17.3%,8.1%,16.9µM*
COc1ccc(/C=C2\Sc3ccc(C(=O)N4CCOCC4)cc3N(C)C2=O)cc1,.,1.8%,-0.2%,-0.7%,15.1µM*
O=C(/C=C/c1ccco1)N1CCc2ccccc21,10µM*,1.78µM*,0.794µM*,1.03µM*,2.13µM*
Cn1cc(Br)c(C(=O)Nc2sc3c(c2C(N)=O)CCCC3)n1,.,7.5%,?,10.8%,3.01µM*
Cc1cc(C(=O)Nc2cc(C(C)(C)C)on2)c(C)o1,.,?,2.82µM*,?,9.53µM*
Cc1ccc(C(O)C2=CCCC2=O)cc1 (stereo unspecified),-1.6%,.,.,.,.
CCNc1nc(NC(C)CC)nc(Oc2ccc(OCC)nn2)n1 (stereo unspecified),5.62µM*,-9.5%,-3.0%,?,-1.9%
O=C(COc1ccccc1F)Nc1ccc2c(c1)OCCO2,.,1.78µM*,3.16µM*,10.3µM*,6.75µM*
Cc1ccc(/C=C/C(=O)c2ccc(O)cc2)cc1,.,19.1%,?,17.1%,2.13µM*
CSc1nc2sc3c(c2c(=O)n1C)CCC(C)C3 (stereo unspecified),1.1%,2.4%,19.4%,9.1%,13.5µM*
O=C(CN(C(=O)c1csnn1)c1cccc2c1CCCC2)NCc1ccccc1,.,-2.6%,4.1%,-5.7%,2.3%
CC1(C)CCCC2(C)C3C(O)CC2(C)C(O)C31 (stereo unspecified),-2.0%,.,.,.,.
CCC1(c2ccc(C)cc2)NC(=O)N(C(C)C(=O)Nc2ccc(N3CCOCC3)cc2)C1=O (stereo unspecified),.,3.3%,3.3%,2.3%,0.0%
O=C(O)CCC(=O)N1CCc2cc(S(=O)(=O)NCc3ccc(F)cc3)ccc21,1.6%,.,.,.,-5.9%
SMILES,SMN2 splice enh,NPC1 promoter act,Rab9 prom act,ELG1 genotoxic,FLuc modulator
CCn1cnc2c([N+](=O)[O-])c(NS(=O)(=O)c3ccc(C)cc3)ccc21,.,-0.6%,-14.3%,1.2%,-1.9%
O=C(c1coc2ccc(O)cc12)C1CC1,-4.6%,-2.7%,3.5%,0.2%,-19.4%
CC(=O)Nc1ccc(/C(C)=N/Nc2nc(Nc3ccccc3)nc(N3CCOCC3)n2)cc1,.,-1.2%,-3.3%,-2.5%,16.9µM*
COc1ccc(/C=C2\SC(=S)N(N3CCOCC3)C2=O)c(OC)c1,.,2.8%,-0.1%,8.7%,?
COc1ccc(N2Cc3cccc(C(=O)Nc4cccc(F)c4)c3C2=O)cc1,-1.0%,.,.,.,-1.5%
CC(=O)c1ccc(NC(=O)CCc2c(C)nn(-c3ccc(N4CCOCC4)nn3)c2C)cc1,.,?,?,1.0%[9.26 µM],16.9µM*
Oc1ccc(N=Nc2ccccc2)o1,.,-16.1%,-8.1%,7.6%,-17.2%
CCc1cccc(NC(=O)CCc2c(C)nn(-c3ccc(N4CCOCC4)nn3)c2C)c1,.,13.4%,7.5%,3.0%,16.9µM*
Nc1cnc(Nc2ccc(Br)cc2)nc1N,.,22.0%,?,?,15.1µM*
Cc1ccc(C(=O)Nc2ccc(-c3nc4ccccc4o3)cc2)cc1Cl,2.2%,.,.,.,-0.1%
CCCCc1cc(=O)oc2cc(C)cc(OCC(=O)Nc3ccccn3)c12,.,2µM*,2.51µM*,?,8.49µM*
Cc1cc(Cl)cc2sc(NC(=O)c3ccco3)nc12,.,?,2.24µM*,2.91µM*,9.53µM*
Cc1ccccc1CNC(=O)Cn1ncn2nc(-c3cccs3)cc2c1=O,.,.,.,.,-3.8%
Nc1nnc(SCC(=O)Nc2ccc3c(c2)OCCO3)s1,-52.1%,18.6%,3.0%,?,19µM*
O=C(O)COc1ccccc1/C=N/NC(=O)c1ccc2c(c1)OCCO2,.,0.3%,-0.4%,3.1%,1.51µM*
CN1CCN(C(=O)c2ccccc2NS(=O)(=O)c2ccc(F)cc2)CC1,.,-1.1%,-0.3%,1.7%,-0.4%
O=C(COC(=O)c1ccc(Br)o1)Nc1ccc(Br)cc1,.,3.0%,8.9%,2.6%,-1.0%
CCOC(=O)c1cnc(SCC(=O)c2ccccc2)nc1N,12.6µM*,3.16µM*,1.58µM*,20.6µM*,2.13µM*
CCOc1ccc2nc(N3CCCC(C(=O)NCCc4ccc(C)cc4)C3)sc2c1 (stereo unspecified),13.4%,.,.,.,-18.3%
CCN(c1ccc(OC)cc1)S(=O)(=O)c1nnc(NC(=O)C2CCCCC2)s1,.,-1.9%,-2.2%,2.2%,0.6%
O=[N+]([O-])c1ccc(Nc2ccc(Cl)cc2)nc1,.,-3.1%,-4.1%,0.9%,-2.1%
CN(C)S(=O)(=O)c1ccc(SCC(=O)Nc2ccc3c(c2)OCCO3)nc1,.,10.9%,-1.4%,1.2%,21.3µM*
COc1ccc(OC)c(Cc2nnc(CCC(=O)N3CCN(C4CCCC4)CC3)o2)c1,.,17.6%,?,?,?
Fc1ccc(OCc2nc3ccccc3s2)cc1,11.2µM*,1.41µM*,3.16µM*,2.31µM*,2.39µM*
CCCc1ccc(-c2ccc(C(=O)Oc3ccc(OCC)cc3)cc2)nc1,4.2%,.,.,.,-18.6%

# Source: PubChem BioAssay (National Center for Advancing Translational Sciences (NCATS))
